# Among all 310,000 compounds or so, about 14,000 (4.5%) showed an effect of 50% or more. Effects have a minus sign here. The sample as a whole holds a higher share of strong results than the screen did.
# Molecular target: human ether-à-go-go-related gene (hERG) potassium channel (human, UniProt Q12809)
# Test: primary screen, population patch clamp on CHO cells stably expressing hERG; higher = less effect of the substance
# 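Further: peak tail current of the secondary pulse compared with the same well before compound.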
# Sequence of human ether-à-go-go-related gene (hERG) potassium channel (Q12809 whole entry, looked up): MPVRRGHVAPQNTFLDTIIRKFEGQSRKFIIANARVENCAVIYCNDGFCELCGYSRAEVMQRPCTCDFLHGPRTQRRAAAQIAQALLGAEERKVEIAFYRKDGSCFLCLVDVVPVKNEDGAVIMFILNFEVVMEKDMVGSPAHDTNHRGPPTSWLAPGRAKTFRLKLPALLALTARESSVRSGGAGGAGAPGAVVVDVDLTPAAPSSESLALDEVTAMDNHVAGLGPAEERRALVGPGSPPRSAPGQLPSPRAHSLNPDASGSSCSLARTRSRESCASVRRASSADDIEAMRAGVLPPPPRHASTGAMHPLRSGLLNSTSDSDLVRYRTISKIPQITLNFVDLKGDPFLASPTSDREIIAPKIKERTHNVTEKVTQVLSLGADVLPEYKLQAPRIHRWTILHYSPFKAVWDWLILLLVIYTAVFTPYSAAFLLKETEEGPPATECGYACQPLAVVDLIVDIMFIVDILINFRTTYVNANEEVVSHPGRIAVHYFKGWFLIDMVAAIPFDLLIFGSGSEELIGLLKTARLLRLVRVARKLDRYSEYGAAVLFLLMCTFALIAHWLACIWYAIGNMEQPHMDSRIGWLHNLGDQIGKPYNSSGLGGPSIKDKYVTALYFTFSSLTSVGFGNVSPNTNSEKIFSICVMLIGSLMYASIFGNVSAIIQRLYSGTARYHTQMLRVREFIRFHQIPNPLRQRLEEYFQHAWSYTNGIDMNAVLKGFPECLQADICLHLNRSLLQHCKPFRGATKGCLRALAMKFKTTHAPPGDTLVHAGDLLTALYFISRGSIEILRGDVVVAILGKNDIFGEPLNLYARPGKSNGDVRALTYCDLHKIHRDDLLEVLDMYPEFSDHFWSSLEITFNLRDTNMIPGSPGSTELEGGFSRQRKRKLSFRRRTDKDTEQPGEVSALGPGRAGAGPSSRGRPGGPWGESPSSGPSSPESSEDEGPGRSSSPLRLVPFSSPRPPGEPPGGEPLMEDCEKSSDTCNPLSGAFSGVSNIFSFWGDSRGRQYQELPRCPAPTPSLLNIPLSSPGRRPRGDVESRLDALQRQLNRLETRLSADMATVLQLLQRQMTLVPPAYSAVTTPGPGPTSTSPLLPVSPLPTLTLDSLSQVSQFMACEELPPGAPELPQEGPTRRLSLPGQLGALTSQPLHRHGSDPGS
row,SMILES,"hERG current change (%, negative = inhibition) at 10uM"
1,O=C(CCNC(=O)c1ccc([N+](=O)[O-])cc1)NC1CCCCCC1,-25.3%
2,Cc1ccccc1NC(=O)CN1C(=O)NC(C)(CCc2ccccc2)C1=O (stereo not drawn),22.2%
3,Cc1cccc2nc(CSc3ccc(Cl)cc3)cn12,-74.3%
4,COc1ccc(-n2c(C)c(C)c3c(NCCCN(C)C)ncnc32)cc1,-53.1%
5,Cc1cc2c(C)nc(N/N=C/c3ccccc3)nc2o1,-27.6%
6,COc1ccc(CNC(=O)CCCn2ccc3cc(S(=O)(=O)N4CCCC4)ccc32)cc1,-52%
7,S=C(Nc1ccc2nc(-c3ccccn3)c(-c3ccccn3)nc2c1)N1CCCCCC1,-15.6%
8,CC(C)N1C(=O)CCC1C(=O)N1CCC(Cc2ccccc2)CC1 (stereo not drawn),-25.3%
9,O=[N+]([O-])c1c(Nc2ccccn2)cc(Cl)c2nonc12,9.59%
10,Cc1csc(NC(=O)CSc2ccc(-c3ccccc3)nn2)n1,-66.9%
11,CN(CC(=O)Nc1ccccc1C(F)(F)F)C(=O)C1CCN(C(=O)c2ccc(Cl)cc2)CC1,-31.8%
12,O=c1nc2ccc(Cl)cn2c2ccc(S(=O)(=O)N3CCCCC3)cc12,-0.392%
13,Cc1ccc(-n2nnnc2SCC(=O)NCC2(N3CCCCC3)CCCCC2)c(C)c1,-284%
14,FC(F)Oc1ccccc1/C=N/Nc1nc2ccccc2o1,33.5%
15,O=C(Nc1ccccn1)c1ccc(Cl)c(S(=O)(=O)N2CCCCCC2)c1,-32.7%
16,CC(=O)c1ccc(S(=O)(=O)NC2CC(=O)N(c3ccc(Cl)cc3)C2)cc1 (stereo not drawn),-34.8%
17,Cc1ccccc1CCNCc1ccc(Br)cc1,-53.6%
18,CC(=O)c1ccc(N2CCN(CC3CCCCC3)CC2)cc1,-24%
19,CCCCC1(C)NC(=S)N2N1C(=S)NC2(C)CCCC (stereo not drawn),15.1%
20,CCOc1cccc(CNc2ccc(O)cc2)c1OCc1ccc(Cl)cc1,10.3%
21,COc1cccc(/C=C2\SC(=O)N(CC(=O)NCCCn3ccnc3)C2=O)c1,-31.6%
22,Cc1ccc2nc(-c3ccc(NS(=O)(=O)c4ccc(F)c(F)c4)cc3)sc2c1,23.3%

row,SMILES,"hERG current change (%, negative = inhibition) at 10uM"
1,CN1CCCCc2c1nc1ccccc1c2N.O=C(O)c1cncc(Br)c1,-82.5%
2,O=C(C1CCC1)N1CCN(S(=O)(=O)c2ccc([N+](=O)[O-])cc2)CC1,-62.6%
3,Cc1ccccc1-n1c(-c2ccc(Br)o2)n[nH]c1=S,13.5%
4,Nc1ccc2nc(SCC(=O)N3CCOCC3)sc2c1,17%
5,O=C(CN1CCCC1)Nc1ccc(Cl)cc1C(F)(F)F,0.32%
6,O=C(NCc1ccco1)c1ccc(N2CCCC2=O)cc1,4.3%
7,Cc1ccc2nc(C)cc(Nc3ccc4c(c3)OCCO4)c2c1.Cl,-58.2%
8,CN(C(=S)Nc1ccc(SC(F)F)cc1)C(c1ccccc1)c1ccccc1,-0.128%
9,CC(CN1CCCCC1)NC(=O)c1cc(-c2ccccn2)nc2ccc(Cl)cc12 (stereo not drawn),-21.8%
10,CCOc1ccc(NC(=O)Nc2ccc3c(c2)nc(C)n3C)cc1,1.49%
11,CN(CC(=O)Nc1ccc(F)c(F)c1F)C(=O)CC1OC(=O)c2ccccc21 (stereo not drawn),-27.6%
12,COc1cc(-c2nnc(COC(=O)c3ccc(C)o3)o2)cc(OC)c1OC,7.46%
13,Cc1cccc(NC(=S)NC(C)C(c2ccccc2)N2CCN(C)CC2)c1C (stereo not drawn),-50%
14,CCOc1ccc2oc(C(=O)OCC(=O)NC3CCCC3)c(C)c2c1,11.1%
15,Cn1c(SCC(=O)O)nc2sc3c(c2c1=O)CCC3,30.3%
16,Cl.OC(CNC1CCCC1)COc1c(F)cc(Br)cc1F (stereo not drawn),-27.3%
17,S=C(NCCc1ccccc1)Nc1ccc(Br)cn1,3.98%
18,CCN(CC(=O)NCc1cccs1)C(=O)c1ccccc1F,9.12%
19,COC(=O)c1cc(C)sc1NC(=O)CN1CCN(C(=O)C2CCCO2)CC1 (stereo not drawn),-34.7%
20,COc1cc(C(=O)NCC2CCCCC2)cc(OC)c1OC,-67.3%
21,c1ccc(OCCCCN2CCCCC2)cc1,1.35%
22,O=C(O)CCC(=O)N1N=C(c2cccs2)CC1c1cccc([N+](=O)[O-])c1 (stereo not drawn),20%

row,SMILES,"hERG current change (%, negative = inhibition) at 10uM"
1,OC(COc1ccc(OCC(O)CN2CCCCC2)cc1)CN1CCCCC1 (stereo not drawn),15.9%
2,Cc1cc(C)nc(SCc2nc3nc(C)cc(C)n3c2Br)n1,-22.6%
3,COc1ccc(NC(=O)c2c3c(nc4ccccc24)CCC3)cc1,10.1%
4,Cc1ccc(N(CC(O)CN2CCOCC2)S(=O)(=O)c2ccc3ccccc3c2)cc1 (stereo not drawn),-67.4%
5,c1ccc(Nc2c(-c3ccco3)nc3ccccn23)cc1,9.75%
6,CCOc1ccc(NC(=O)Cn2cc(C(=O)CC)c3ccccc32)cc1,14.7%
7,CN(CC(=O)Nc1ccccc1Cl)C(=O)COC(=O)CNC(=O)c1ccc(Br)o1,-61.4%
8,Cc1c(-c2cccc(Cl)c2)nc2ccccc2c1C(=O)N1CCC2(CC1)OCCO2,-47.4%
9,CCn1c(SCC(=O)Nc2cc(NC(C)=O)ccc2OC)nnc1-c1ccccn1,4.03%
10,CC(C)(C)C(=O)Nc1nnc(SCC(=O)NCc2cccs2)s1,16.3%
11,COc1ccc(CN2CCN(c3ncccn3)CC2)c(C)c1C,-35.9%
12,CCCCOC(=O)c1ccc(Nc2ccc([N+](=O)[O-])cn2)cc1,14.5%
13,CC(C)(C)NC(=O)COc1coc(CN2CCN(Cc3ccccc3)CC2)cc1=O,-1.29%
14,Cc1cc(C)n2nc(SCC(=O)NC(=O)c3ccccc3Cl)nc2n1,0.516%
15,CCOc1cccc2cc(C(=O)N3CCc4ccccc43)c(=O)oc12,-2.43%
16,COc1ccc(NS(=O)(=O)c2cc(C)ccc2OC)cc1OC,10.5%
17,CCn1ncc(CN2CCCC(CNC(=O)c3ccc(F)cc3)C2)c1C (stereo not drawn),-1.04%
18,COc1ccc(OC)c(-n2c(-c3cc(-c4ccco4)[nH]n3)n[nH]c2=S)c1,1.18%
19,C=CCN1C(=Nc2cccnc2)SCC1(O)c1ccc(C)cc1 (stereo not drawn),4.64%
20,CCN(CC)CCOCCOC(=O)C(CC)(CC)c1ccccc1,-9.35%
21,Br.CCN1C2=NCCCN2c2cc(C)c(C)cc21,-23.2%
22,CCCN(c1ccc(C)cc1)c1nc(=O)c2cccnc2s1,-28%

row,SMILES,"hERG current change (%, negative = inhibition) at 10uM"
1,O=C(CN1CCOCC1)Nc1ccc(Cl)cc1,-1.12%
2,CN(CCCOc1ccccc1F)Cc1ccccc1.O=C(O)C(=O)O,-57.3%
3,C=C(C)C1CC=C(C)/C(=N/NC(=O)COc2cccc3ccccc23)C1 (stereo not drawn),10.9%
4,COc1cccc(N2CCN(S(=O)(=O)c3cccc4cccnc34)CC2)c1,15.5%
5,CC(C)Oc1ccc(CNC(=O)CC(c2ccccc2)c2cc(Cl)ccc2O)cc1 (stereo not drawn),11.8%
6,Cc1noc(C)c1COC(=O)[C@@H](NC(=O)c1ccccc1)C(C)C,11.5%
7,COCCn1c(C)cc(C2=NNC(=Nc3ccc(OC)cc3)SC2)c1C,1.3%
8,Cn1c(=O)[nH]c(=O)c2c1nc(N1CCCCCC1)n2CCCSc1nc2ccccc2o1,-38.3%
9,CCC(C)(C)n1nnnc1C(c1cccnc1)N1CCCC(C)C1 (stereo not drawn),3.14%
10,Cc1ccc(C(=O)NCc2n[nH]c(=S)n2-c2ccccc2)cc1[N+](=O)[O-],7.76%
11,COc1ccc(-n2c(=O)c(NC(=O)c3ccccc3)c3n(c2=S)CCCCC3)cc1,-3.03%
12,COCCn1c(=O)c2c(nc3n2CC(C)CN3CCc2ccccc2)n(C)c1=O (stereo not drawn),-56.6%
13,O=c1cc(-c2ccncc2)oc2c1ccc1ccccc12,-4.57%
14,C/C=C(\C)CN1CCCC(N(C)CCc2ccc(OC)c(OC)c2)C1 (stereo not drawn),-27.5%
15,O=C(O)C(=O)O.O=C(c1ccccc1)c1ccc(OCC(O)CNCc2ccc(F)cc2)cc1 (stereo not drawn),-68.2%
16,COc1ccc(-c2c3c(=O)n(C)c(=O)n(C)c3cn2NC(C)=O)cc1,12.2%
17,O=C1c2ccccc2COc2ccc(O)cc21,10.9%
18,CCCCC(=O)NC(c1ccccc1Cl)c1ccc2cccnc2c1O (stereo not drawn),15.2%
19,Cc1ccc(Nc2nc(N)c3ccccc3n2)cc1Cl.Cl,9.26%
20,CCn1c(CC(=O)Nc2cccc(OC)c2)nnc1SCC(=O)Nc1nccs1,-2.39%
21,CNS(=O)(=O)c1cc(OC)ccc1OC,13.2%

# — PMC4336329 (PLoS ONE, 2015)
